# Bioassay records deposited in PubChem BioAssay by several laboratories.
# Only some compounds are listed: those with a hit (about 3.6% of all), similar ones and a draw of the others.
# KKLEB tox: cytotoxicity in KKLEB CF airway cells, primary screen, cytotoxicity control for CF NF-kB inhibitor project, cell-based, uHTS, fluorescence assay plates; hit rate 0.36% among 360,000; activity change (cytotoxicity), % at 5 µM; KKLEB CF airway cells viability, ATPlite luminescence, overnight; active compounds read low; cells stimulated with P. aeruginosa culture filtrate;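 active = corrected activity change at or below -50% at 5 µM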
# HSP90 refold inh: HSP90 inhibitors, primary screen, cell lysate, luminescence; Heat shock protein HSP 90 (rabbit reticulocyte lysate; luciferase refolding); Rabbit reticulocyte lysate, luciferase refolding luminescence, 3 h; inhibition, % at 5.6 µM; hit rate 0.91% among 290,000;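 active = inhibition above the screen-wide mean plus 3 SD, computed separately per campaign, cut at about 16% in these data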;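 note: 0% = DMSO wells and 100% = 60 µM geldanamycin wells; inhibitors lower the luminescence because luciferase stays unfolded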
# Mdm2 MdmX PPI: inhibitors of human Mdm2-MdmX association, primary screen, cell-based, luminescence, split luciferase, SaOS-2, uHTS; Protein Mdm4 (Homo sapiens) + E3 ubiquitin-protein ligase Mdm2 (Homo sapiens), …; hit rate 3% among 330,000; AID 485346, 2010; SaOS-2 split-luciferase Mdm2/MdmX complementation; inhibition, % at 8 µM;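 active = inhibition of at least 50% at 8 µM in the primary screen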
# Target sequence (O15151 whole entry, looked up): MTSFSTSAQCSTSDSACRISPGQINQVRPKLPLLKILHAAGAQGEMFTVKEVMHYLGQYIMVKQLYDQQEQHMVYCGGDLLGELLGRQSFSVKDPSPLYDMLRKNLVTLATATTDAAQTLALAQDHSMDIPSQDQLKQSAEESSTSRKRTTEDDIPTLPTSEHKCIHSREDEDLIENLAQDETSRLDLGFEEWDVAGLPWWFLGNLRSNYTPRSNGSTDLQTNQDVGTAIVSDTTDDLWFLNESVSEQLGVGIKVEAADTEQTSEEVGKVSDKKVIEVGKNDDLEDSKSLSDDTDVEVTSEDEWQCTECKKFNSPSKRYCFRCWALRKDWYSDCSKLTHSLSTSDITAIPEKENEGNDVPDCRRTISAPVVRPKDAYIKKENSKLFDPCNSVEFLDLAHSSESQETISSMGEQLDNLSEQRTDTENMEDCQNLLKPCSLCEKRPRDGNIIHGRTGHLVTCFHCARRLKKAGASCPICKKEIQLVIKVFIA
# Target sequence (Q00987 whole entry, looked up): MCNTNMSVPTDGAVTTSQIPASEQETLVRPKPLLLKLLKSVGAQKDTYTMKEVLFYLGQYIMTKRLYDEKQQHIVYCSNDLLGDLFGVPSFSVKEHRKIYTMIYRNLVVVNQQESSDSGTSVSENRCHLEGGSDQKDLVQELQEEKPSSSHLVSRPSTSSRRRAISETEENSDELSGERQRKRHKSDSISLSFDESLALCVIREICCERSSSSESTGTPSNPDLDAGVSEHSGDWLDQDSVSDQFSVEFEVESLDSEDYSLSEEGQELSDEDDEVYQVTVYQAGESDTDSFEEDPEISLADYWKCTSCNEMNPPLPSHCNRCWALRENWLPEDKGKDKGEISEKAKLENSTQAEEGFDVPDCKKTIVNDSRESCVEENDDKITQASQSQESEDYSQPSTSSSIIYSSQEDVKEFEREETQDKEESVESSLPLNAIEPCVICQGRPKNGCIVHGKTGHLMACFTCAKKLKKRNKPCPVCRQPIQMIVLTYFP
# Peg3 prom inh: Peg3 promoter-driven luciferase inhibitors, primary screen, cell-based, HeLa, luciferase luminescence | HeLa PEG-Prom luciferase reporter, overnight | inhibition, % at 20 µM | hit rate 1.7% among 360,000;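 active = inhibition of at least 50% at 20 µM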
# CF NFkB inh: inhibitors of PAF-induced NF-kB signaling, primary screen, cell-based, GFP fluorescence, uHTS; KKLEB NF-kB-GFP reporter, GFP fluorescence overnight; inhibition, % at 5 µM; hit rate 0.86% among 360,000;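 active = at least 50% inhibition at 5 µM, scaled per plate between neutral and stimulator controls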;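 note: PAF is a Pseudomonas aeruginosa culture filtrate used as stimulus; plate controls were PAF-stimulated DMSO wells for no effect and unstimulated DMSO wells for full effect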
# LGR2 antag: inhibitors of bursicon-induced LGR2 CRE-luciferase signal, primary screen, cell-based, HEK293, CRE-luciferase reporter, bursicon stimulation; Drosophila bursicon receptor LGR2 (rickets); bursicon-stimulated, 4 h; inhibition, % at 9.99 µM; hit rate 0.35% among 380,000;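 active = drop in luminescence signal, shown as inhibition above about 50% in the replicate tests, limit read from the data, passing the limit was not always enough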;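 note: agonist challenge used bursicon conditioned medium at about half maximal strength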
# Mdm2 MdmX conf: Mdm2-MdmX complex disruptors, retested hits, confirmation, luminescence, single concentration | shares compounds with Mdm2 MdmX PPI | Mdm2-MdmX binding, luminescent assay | inhibition, % at 8 µM | hit rate 55% among 10,000 | AID 489028, 2010
# FLuc counter: full-length luciferase signal inhibition, confirmation, counter-screen for Mdm2/MdmX interaction inhibitor project, cell-based, single concentration, SaOS-2. AID 504607, 2011. SaOS-2 full-length luciferase counterscreen, luminescence. shares compounds with Mdm2 MdmX PPI. hit rate 77% among 6,200. inhibition, % at 8 µM;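 active = mean inhibition at 8 µM reaching about 37%, which flags the compound as non-specific, limit read from the data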;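 note: p53-null SaOS-2 cells with luciferase driven by a doxycycline-inducible promoter; compound on cells about two nights before reading with doxycycline added after day one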
# CF NFkB inh conf: inhibitors of PAF-induced NF-kB signaling, retest, confirmation, cell-based, GFP fluorescence, single concentration | shares compounds with CF NFkB inh | KKLEB CF airway cells, overnight | inhibition, % at 5 µM | hit rate 64% among 1,300 | AID 602472, 2012;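 note: stimulus PAF is a Pseudomonas aeruginosa filtrate and not platelet activating factor; plate controls were DMSO wells with stimulus for no effect and unstimulated DMSO wells for full effect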
# The depositor's hits bear a star; x = no result given. Cut-off read from the data, not from the text of the source, unless noted: active = inhibition above about 40%; inactive = the rest.
SMILES,KKLEB tox,HSP90 refold inh,Mdm2 MdmX PPI,Peg3 prom inh,CF NFkB inh,LGR2 antag,Mdm2 MdmX conf,FLuc counter,CF NFkB inh conf
Cc1ccc2nc(C(F)(F)F)c(C#N)c(N)c2c1,-11.8,2.7,85.0*,100.8*,83.2*,65.4*,67.2*,25.7,99.6*
CCC(=O)Nc1nc(C)c(-c2csc(Nc3cccc(O)c3)n2)s1,-3.9,0.6,72.6*,-58.6,61.6*,-7.3,32.7,x,86.9*
CCc1c(C)nc2ccc(Br)cc2c1SCCC#N,-18.8,0.9,67.3*,18.2,73.2*,30.6,58.8*,23.1,89.2*
Cc1ccc(NCCC(=O)c2cccs2)cc1,-9.8,7.4,-16.0,-321.7,3.2,-33.3,x,x,x
O=C(NCC1COc2ccccc2O1)c1ccc(F)c(S(=O)(=O)N2CCOCC2)c1 (stereo unspecified),-5.7,x,7.8,15.3,-7.8,-0.9,x,x,x
N#Cc1ccsc1NC(=O)c1ccc(Cl)c([N+](=O)[O-])c1,-25.4,1.2,61.0*,-163.7,50.3*,-28.1,55.8*,112.3*,68.2*
CC(/C=N/NC(=O)c1cc(-c2ccccc2)nc2ccccc12)=C\c1ccco1,-15.0,11.4,42.2,-4.5,23.0,1.8,x,x,x
O=[N+]([O-])c1cccc(NC(=S)Nc2nc(-c3ccccc3Cl)cs2)c1,-16.8,5.2,95.7*,-35.4,50.4*,22.2,85.0*,62.7*,67.2*
CNC(=O)/C(C#N)=C/c1cn(CC(=O)NCc2ccco2)c2ccccc12,-2.9,-1.8,14.8,17.2,2.6,3.8,x,x,x
CCOc1ccc(/C=C/C(=O)Nc2ccc(C(N)=O)cc2)cc1OC,-9.8,1.6,-8.6,1.3,-8.5,-1.6,x,x,x
C[C@@H]1CN([C@@H](C)CO)C(=O)c2cc(NS(=O)(=O)c3ccc(Cl)cc3)ccc2O[C@@H]1CN(C)Cc1ccc(Oc2ccccc2)cc1,x,x,x,x,x,23.1,x,x,x
Cc1cccc(NS(=O)(=O)c2ccc(-c3cnc(C4CC4)o3)cc2)c1C,11.0,4.2,84.9*,31.8,51.8*,-4.9,65.5*,75.6*,87.0*
O=C(Cc1ccccn1)NCC[C@H]1CC[C@H](NC(=O)c2ccccc2F)[C@@H](CO)O1,x,x,x,x,x,-8.5,x,x,x
C[C@H](CO)N1C[C@H](C)[C@@H](CN(C)CC2CC2)Oc2ccc(NC(=O)Cc3cn(C)c4ccccc34)cc2CC1=O,x,x,x,x,x,12.2,x,x,x
COc1cccc(N2CCN(c3nc(-c4ccccc4C)cc(=O)[nH]3)CC2)c1,-5.5,-1.1,95.5*,103.6*,67.3*,34.0,75.8*,81.2*,38.8
O=C(c1ccc(Br)s1)N1CCN(c2ccccn2)CC1,1.9,3.4,-18.4,-18.1,4.6,10.6,x,x,x
CCNC(=O)C[C@@H]1CC[C@H]2[C@H](COc3ccc(NC(=O)Nc4ccc(Cl)cc4)cc3C(=O)N2C)O1,x,x,x,x,x,-4.6,x,x,x
C/C(=N\NC(=O)c1c(Cl)c(C)nn1C)c1cccc(NC(=O)COc2ccc(Cl)cc2)c1,-15.2,-2.8,12.3,-39.7,14.2,x,x,x,x
COc1ccc2c(c1)c(C(C)=O)c(C)n2-c1ccc(C(C)=O)cc1,-3.4,-3.9,61.3*,16.4,64.0*,5.3,60.6*,40.4*,74.5*
O=S(=O)(c1cccc2cnccc12)N1CCCNCC1,-6.7,-2.8,59.1*,-10.0,50.0*,x,47.0*,65.2*,57.5*
COc1ccc(NC(=O)Cn2nnc(C(=O)NCc3ccc(C)cc3)c2N)cc1Cl,-37.2,-2.7,53.2*,7.2,58.1*,26.9,31.9,x,9.6
CC(C)NC(=O)Nc1ccc2c(c1)CC(=O)N([C@@H](C)CO)C[C@@H](C)[C@H](CN(C)S(C)(=O)=O)O2,x,x,x,x,x,12.8,x,x,x
CCOC(=O)c1oc2ccc(OC)cc2c1NC(=O)CN1CCN(C)CC1,-15.0,0.5,-10.3,4.7,17.3,x,x,x,x
N/C(=C\C(=O)c1cc(Cl)ccc1O)C(Cl)(Cl)Cl,4.7,6.1,94.7*,29.2,54.1*,-1.9,56.8*,54.4*,-61.8
C/C=C/c1cnc2c(c1)C(=O)N([C@H](C)CO)C[C@@H](C)[C@@H](CN(C)C(=O)Cc1ccccn1)O2,x,x,x,x,x,-5.6,x,x,x
SMILES,KKLEB tox,HSP90 refold inh,Mdm2 MdmX PPI,Peg3 prom inh,CF NFkB inh,LGR2 antag,Mdm2 MdmX conf,FLuc counter,CF NFkB inh conf
O=C(Nc1ccc2c(c1)OCCO2)c1cc(-c2ccccn2)nc2ccc(Br)cc12,-32.5,-2.5,74.0*,8.6,61.6*,6.8,40.7*,72.3*,56.4*
CCN1[C@@H]2c3ccc(-c4ccccc4F)c(=O)n3C[C@H]1[C@H](CO)[C@H]2C(=O)N1CCCCC1,x,x,x,x,x,-19.3,x,x,x
Cc1cc(C)c2nc(C(F)(F)F)c(C#N)c(N)c2c1,-16.1,-3.1,70.9*,72.6*,70.2*,x,86.1*,55.0*,92.3*
CCCCCCc1cc2cc(C(=O)OCC)c(=O)oc2cc1O,-31.7,0.1,63.6*,27.0,53.3*,-22.6,10.8,x,78.0*
Cc1ncc(CO)c2c1Oc1nc(-c3ccccc3)nc(SCC(=O)N3CCCCC3)c1C2,-5.0,-6.3,62.5*,63.6*,85.0*,12.8,38.2,53.4*,29.5
CCOC(=O)C(=Cc1ccc(OCc2ccc([N+](=O)[O-])cc2)c(OC)c1)C(=O)OCC,-3.4,1.1,98.9*,58.1*,54.2*,x,33.5,x,-253.1
CCC(=O)N(C)C[C@H]1Oc2cc(C#CC(C)C)ccc2S(=O)(=O)N([C@@H](C)CO)C[C@@H]1C,x,x,x,x,x,17.4,x,x,x
O=C(Cn1ncc(Cl)c(Cl)c1=O)NC1CCCCC1,-19.7,x,100.3*,100.5*,67.7*,2.6,75.5*,56.4*,27.0
COCC(=O)Nc1ccc2c(c1)[C@H]1C[C@@H](CC(=O)N3CCCCC3)O[C@H](CO)[C@H]1O2,x,x,x,x,x,-4.2,x,x,x
CN(C)/C=C/C(=O)c1ccc2noc(-c3ccccc3)c2c1,-4.3,5.3,50.9*,4.3,56.8*,4.1,34.1,x,82.3*
